# Rows were chosen to be rich in hits. Some 7.4% of all compounds tested hit in one or more screens of this group.
# KinaseGlo FLuc – Counterscreen for Luciferase (Kinase-Glo TM) Inhibition. Luciferin 4-monooxygenase (Photuris pensylvanica), Q27757. Kinase-Glo luciferase, ATP luminescence, 8 min. Potency, µM (titrated, usually from 38.3 µM), inactives show at the highest dose activity change, negative = inhibition, usual class: inhibitors. 200,000 compounds, 0.28% hits. AID 1379, 2008; further: on the % scale 0 is the no-effect control and ±100 the full control effect; nearly all actives have a fitted effect of over 60% in size
#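 Kinase-Glo luciferase light output from ATP and luciferin was measured with 10 uM ATP, within the enzyme's linear range. Buffer: 50 mM imidazole pH 7.2, 50 mM KCl, 7 mM MgCl2, 0.01% Tween 20, 0.05% BSA; luminescence read after 8 min at ambient temperature.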
# FLuc counter – qHTS profiling assay for firefly luciferase inhibitor/activator using purifed enzyme and Km concentrations of substrates (counterscreen for miR-21 project); purified FLuc, Km substrates, luminescence inhibition; 360,000 compounds, 6.9% hits; Potency, µM (highest dose often 57.5 µM), inactives show at the highest dose activity change, negative = inhibition, hits mostly inhibitors;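 further: plate controls were vehicle for no effect and reference inhibitor for full effect; nearly all actives have a fitted effect of over 55% in size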
# Target sequence (P08659 whole entry, looked up): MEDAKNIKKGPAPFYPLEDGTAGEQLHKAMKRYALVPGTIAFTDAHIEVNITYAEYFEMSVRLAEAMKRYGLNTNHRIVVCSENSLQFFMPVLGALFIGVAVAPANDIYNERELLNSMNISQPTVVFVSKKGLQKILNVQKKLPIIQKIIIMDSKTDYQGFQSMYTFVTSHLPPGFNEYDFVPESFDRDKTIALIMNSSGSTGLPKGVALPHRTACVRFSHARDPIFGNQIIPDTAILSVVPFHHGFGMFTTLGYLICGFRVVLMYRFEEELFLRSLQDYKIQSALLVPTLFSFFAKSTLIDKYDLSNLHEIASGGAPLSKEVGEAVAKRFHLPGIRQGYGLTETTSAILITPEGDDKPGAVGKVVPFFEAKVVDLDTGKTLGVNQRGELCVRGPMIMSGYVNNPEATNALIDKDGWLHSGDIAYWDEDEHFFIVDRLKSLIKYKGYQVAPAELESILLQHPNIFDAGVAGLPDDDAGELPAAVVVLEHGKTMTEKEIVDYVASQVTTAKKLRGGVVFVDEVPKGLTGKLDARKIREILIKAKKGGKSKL
#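 Purified P. pyralis luciferase, 10 nM final, with Km-level 10 uM D-luciferin and 10 uM ATP in 50 mM Tris acetate pH 7.5, 10 mM Mg acetate, 0.01% Tween-20, 0.05% BSA; 6-point qHTS titration about 60 µM downward; luminescence read.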
# SMN2 splice up – qHTS Assay for Enhancers of SMN2 Splice Variant Expression; HEK293 SMN2-luciferase splicing reporter, luminescence, 30-36 h; Potency, µM (highest dose often 46.1 µM), inactives show at the top dose activity change, positive = activation, most hits filed as activators; 210,000 compounds, 2.8% hits; AID 1458, 2008; further: % of control where 0% means no effect; nearly all actives have a fitted effect of over 55% in size
#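 HEK293 cells carry an SMN2 […]–luciferase reporter in which exon 7 inclusion puts luciferase in frame. Cells were plated 10-12 h before compound addition, then incubated 30-36 h at 37C. ONE-Glo luminescence was read; sodium butyrate at 4.5 mM final served as control.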
# Rab9 prom act – qHTS Assay for Rab9 Promoter Activators. Potency, µM (titrated, usually from 9.22 µM), without a hit: at the highest dose activation, negative = inhibition, hits mostly activators. 320,000 compounds, 2.8% hits. Huh7 Rab9 promoter-luciferase reporter, luminescence, 24 h. AID 485297, 2010; further: % of control where 0% means no effect; nearly all actives have a fitted effect of over 60% in size
#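 Rab9 promoter-driven luciferase in stably transfected Huh7 cells; 1500 cells/well rested 2 h, exposed to compound in DMSO for 24 h at 37 °C, 5% CO2. Luminescence read 10 min after adding luciferase reagent at ambient temperature.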
# ELG1 genotoxic – qHTS screen for small molecules that induce genotoxicity in human embryonic kidney (HEK293T) cells expressing luciferase-tagged ELG1; Potency, µM (series often up to 46 µM), inactives show at the highest dose activity change, positive = activation, most hits filed as activators; HEK293T ELG1-luciferase reporter, luminescence, 16 h; AID 504466, 2011; 330,000 compounds, 1.3% hits; further: % of control where 0% means no effect; nearly all actives have a fitted effect of over 60% in size
#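 Reporter readout depends on ELG1 protein level, which increases with genetic stress. After 16 hr compound exposure at 37 °C, luciferase activity was quantified using ONE-Glo.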
# NPC1 promoter act – qHTS Assay for NPC1 Promoter Activators; Huh7 NPC1 promoter luciferase reporter, 24 h; Potency, µM (doses to about 9.22 µM), for the others: at the highest dose activation, most hits filed as activators; 320,000 compounds, 2.4% hits; AID 485313, 2010; further: % of control where 0% means no effect; nearly all actives have a fitted effect of over 60% in size
#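 Stable NPC1-promoter luciferase Huh7 line; cpd (DMSO) 24 h, 37 °C, 5% CO2; Amplite luciferase reagent 10 min RT; luminescence readout. qHTS format.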
# Starred values were filed as active, the others as inactive; ? = inconclusive; . = no result given; [ ] = dose if it differs, or a comment. The call rests on the fitted dose curve; in most records, active means well fitted curve in the direction sought with a large enough effect; inconclusive means small, poorly fitted or top-dose-only effect, or another doubt; inactive means no such curve, though single readings can be large; an effect the other way counts as inactive or inconclusive. Potency means the concentration at half of the fitted maximal effect.
SMILES,KinaseGlo FLuc,FLuc counter,SMN2 splice up,Rab9 prom act,ELG1 genotoxic,NPC1 promoter act
N#Cc1c(N2CCCC2)nsc1-c1ccccc1,.,15µM*,.,?,?,?
CCCOc1ccc(-c2nnc(N)s2)cc1,-4%,7.6µM*,?,?,18µM*,?
O=C(CN1CC(=O)Nc2ccccc21)NCCc1ccc(Cl)cc1Cl,1%,-4%,-31%,0%,25%,-2%
CC1Cc2cc(/C=C3/SC(=S)N(C)C3=O)ccc2O1 (stereo not drawn),.,1.1µM*,.,?,?,?
COc1cccc(-c2cc(C(=O)Nc3ccc4c(c3)OCO4)no2)c1,.,-8%,-5%,17%,?,20%
CCCCn1c(NC(=O)c2ccccc2)nc2ccccc21,1%,?,1%,21%,-6%,13%
Clc1ccccc1Nc1ncnc2c1nc1n2CCCCC1,.,17µM*,.,.,.,.
Cc1ccc(C(=O)Nc2nc(=O)[nH]s2)cc1,5%,24µM*,38%,3%,6%,-1%
CCOc1cc(/C=C2\C(=O)ON=C2c2ccccc2)cc(Br)c1O,.,9.5µM*,.,-7%,?,-12%
CCSc1nnc(NC(=O)c2ccc3ccccc3n2)s1,3%,12µM*,14µM*,?,?,?
NS(=O)(=O)c1cccc(NC(=O)/C=C/c2cccs2)c1,-4%,7.6µM*,?,?,17%,?
CCc1ccc(/C=C2/C(=O)NC(=O)N2C(C)=O)cc1,.,8.5µM*,.,28%,12%,15%
Cc1sc(NC(=O)C2CCCCC2)c(C#N)c1-c1ccccc1,1%,6.7µM*,?,4µM*,?,?
CCC(C)NC(=O)CSc1c2c(nc3cc(Cl)ccc13)CCCC2 (stereo not drawn),.,0%,0%,.,.,.
CCCCOc1ccc(C(=O)Nc2ccc(N3CCN(C)CC3)cc2)cc1,-3%,-12%,12%,-4%,5%,-3%
Cc1ccc(C(=O)NNC(=S)Nc2cccc3ccccc23)s1,.,11µM*,.,28%,4%,1%
O=C(CCc1ccccc1)Nc1cc(S(=O)(=O)N2CCOCC2)ccc1N1CCCC1,.,11%,.,2%,1%,-2%
COc1cc(/C=C/C(=O)O)cc(S(=O)(=O)Nc2ccc3c(c2)CCC3)c1OC,.,1%,.,-2%,-1%,1%
O=C(O)c1csc(Cc2ccccc2)n1,1%,-14%,-11%,-5%,-1%,-4%
Cc1ccc(C2CC(=O)C=C(Nc3ccc(Cl)cc3)C2)cc1 (stereo not drawn),6%,-1%,-3%,1%,2%,1%
CN(CCc1ccccn1)C(=O)CCc1nnc(CCCc2ccccc2)o1,2%,15µM*,.,?,?,?
Cc1cc(NC(=O)c2cc(CC(C)C)on2)no1,-1%,11µM*,21%,3%,13µM*,2%
COc1ccc(Cc2nc3ccc(C(=O)N4C[C@@H](C)O[C@@H](C)C4)cc3o2)cc1OC,.,15µM*,.,10%,?,26%
COc1cccc(NC(=O)Nc2nc(SC(C)(C)C)ns2)c1,.,11µM*,.,8%,2%,17%
CCC/C=C(\CCC)C(NS(=O)(=O)c1ccc(-c2ccccc2)cc1)c1ccc(C(=O)OC)cc1 (stereo not drawn),3%,.,-5%,.,.,.
O=C(CCNS(=O)(=O)c1ccccc1)N1CCN(C(c2ccccc2)c2ccccc2)CC1,.,2%,.,-5%,-12%,0%
COc1ccccc1-c1coc2cc(O)cc(O)c2c1=O,-3%,21µM*,25%,?,16µM*,21%

# Screens (PubChem BioAssay)
